Test results reported in PubChem BioAssay AID1159580 (chemical genetic matrix, 2015).
Among all 5,500 compounds or so, about 2,000 (36%) were called active. Inconclusive results (about 18%) are left out. No stated cut-off is given here; in the data, active means normalized growth mostly below about 0.91 (no sharp cut-off); inconclusive means no clear call, values can overlap the other calls; inactive means mostly above about 0.92. Some of the results follow.

Experiment: chemical genetic growth profiling, strain panel (AID 1159580);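 further: tested at 20 µM; growth read once vehicle control cultures reached saturation at 30 °C; 1 = growth at the plate median or of vehicle wells; lower values mean less growth of the strain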
Conditions: S. cerevisiae deletion strains, growth OD
[1] = locus YDL101C, strain DUN1, hits give low values
[2] = locus YHR030C, strain SLT2, hits give low values

Measured: normalized growth

CC(C)Sc1c(Cl)cccc1NC(=O)Nc1cccc(C(F)(F)F)c1
active: [2] 0.773
inactive: locus YAR019C, strain CDC15, hits give low values 0.981 | locus YBL105C, strain PKC1, hits give low values 0.977 | locus YBR135W, strain CKS1, hits give low values 0.972 | locus YBR136W, strain MEC1, hits give low values 0.978 | locus YBR160W, strain CDC28, hits give low values 0.981 | locus YDL017W, strain CDC7, hits give low values 0.984 | locus YDL028C, strain MPS1, hits give low values 0.979 | [1] 0.98 | locus YDL108W, strain KIN28, hits give low values 0.972 | locus YDL132W, strain cdc53, hits give low values 0.975 | locus YDL214C, strain PRR2, hits give low values 0.927 | locus YDR052C, strain DBF4, hits give low values 0.979 | locus YDR054C, strain cdc34, hits give low values 0.97 | locus YDR226W, strain ADK1, hits give low values 0.965 | locus YDR477W, strain SNF1, hits give low values 0.916 | locus YER123W, strain YCK3, hits give low values 0.888 | locus YER133W, strain GLC7, hits give low values 0.945 | locus YFL009W, strain cdc4, hits give low values 0.99 | locus YFL029C, strain CAK1, hits give low values 0.976 | locus YFR003C, strain YPI1, hits give low values 0.974 | locus YFR019W, strain FAB1, hits give low values 0.918 | locus YFR028C, strain CDC14, hits give low values 0.974 | locus YGR040W, strain KSS1, hits give low values 0.908 | locus YGR052W, strain FMP48, hits give low values 1.04 | locus YGR092W, strain DBF2, hits give low values 0.94 | locus YHR079C, strain IRE1, hits give low values 0.953 | locus YHR082C, strain KSP1, hits give low values 0.96 | locus YHR205W, strain SCH9, hits give low values 0.891 | locus YIL147C, strain SLN1, hits give low values 0.979 | locus YJL095W, strain BCK1, hits give low values 0.887 | locus YJL128C, strain PBS2, hits give low values 0.956 | locus YJL157C, strain FAR1, hits give low values 0.946 | locus YJR016C, strain ILV3, hits give low values 0.984 | locus YJR066W, strain TOR1 (second series), hits give low values 0.943 | locus YJR066W, strain TOR1, hits give low values 0.912 | locus YKL048C, strain ELM1, hits give low values 0.946 | locus YKL067W, strain YNK1, hits give low values 0.914 | locus YKL101W, strain HSL1, hits give low values 0.937 | locus YKL193C, strain SDS22, hits give low values 0.975 | locus YKL203C, strain TOR2, hits give low values 0.947 | locus YLR113W, strain HOG1, hits give low values 0.908 | locus YLR133W, strain CKI1, hits give low values 0.922 | locus YLR403W, strain SFP1, hits give low values 0.953 | locus YML070W, strain DAK1, hits give low values 0.929 | locus YMR001C, strain CDC5, hits give low values 0.977 | locus YMR205C, strain PFK2 (second series), hits give low values 0.936 | locus YMR277W, strain FCP1, hits give low values 0.973 | locus YNL006W, strain LST8, hits give low values 0.98 | locus YNL020C, strain ARK1, hits give low values 0.926 | locus YNL161W, strain CBK1, hits give low values 0.983 | locus YNL183C, strain NPR1, hits give low values 0.918 | locus YNL207W, strain RIO2, hits give low values 0.982 | locus YNL222W, strain SSU72, hits give low values 0.97 | locus YNL307C, strain MCK1 (second series), hits give low values 0.876 | locus YOL078W, strain AVO1, hits give low values 0.966 | locus YOL136C, strain PFK27, hits give low values 0.93 | locus YOR061W, strain CKA2, hits give low values 0.957 | locus YOR119C, strain RIO1, hits give low values 0.995 | locus YOR231W, strain MKK1, hits give low values 0.946 | locus YOR329C, strain SCD5, hits give low values 0.98 | locus YPL031C, strain PHO85, hits give low values 0.905 | locus YPL153C, strain RAD53, hits give low values 0.911 | locus YPL204W, strain HRR25, hits give low values 0.896 | locus YPL209C, strain IPL1, hits give low values 0.976 | locus YPL256C, strain CLN2, hits give low values 0.861 | locus YPR025C, strain CCL1, hits give low values 0.979 | locus YPR106W, strain ISR1, hits give low values 0.976 | locus YPR111W, strain DBF20, hits give low values 0.974 | strain NNK1, hits give low values 0.97 | strain TSCII, hits give low values 0.992

Cc1ccc(NC(=S)C(C#N)C(=O)N2CCCC2)c(C)c1 (centres undefined)
inactive: locus YAL013W, strain DEP1, hits give low values 1.01 | locus YBR229C, strain ROT2, hits give low values 0.998 | [1] 1.01 | locus YDR150W, strain NUM1, hits give low values 0.928 | locus YEL061C, strain CIN8, hits give low values 1.02 | locus YGR078C, strain PAC10, hits give low values 0.988 | locus YGR229C, strain SMI1, hits give low values 1 | [2] 1.06 | locus YHR087W, strain rtc3, hits give low values 1.01 | locus YJR043C, strain POL32, hits give low values 1.01 | locus YJR075W, strain HOC1, hits give low values 1.02 | locus YKL190W, strain CNB1, hits give low values 1.01 | locus YLR039C, strain RIC1, hits give low values 1.02 | locus YLR058C, strain SHM2 (second series), hits give low values 0.995 | locus YLR085C, strain ARP6, hits give low values 1.06 | locus YLR262C, strain YPT6, hits give low values 1 | locus YML094W, strain GIM5, hits give low values 1.03 | locus YMR219W, strain ESC1, hits give low values 1 | locus YMR263W, strain SAP30, hits give low values 0.922 | locus YMR307W, strain GAS1, hits give low values 1.03 | locus YNL153C, strain GIM3, hits give low values 0.98 | locus YNL298W, strain CLA4 (second series), hits give low values 1.03 | locus YNL322C, strain KRE1, hits give low values 0.988 | locus YNR030W, strain Alg12, hits give low values 1.02 | locus YOL006C, strain TOP1, hits give low values 1.04 | locus YPL055C, strain LGE1, hits give low values 0.948 | locus YPL241C, strain CIN2, hits give low values 1.02 | locus YPR135W, strain CTF4, hits give low values 1.04
